About 79,000 compounds went through this panel and 15% of them were active in at least one assay; those are over-represented in the sample as a whole. Values without a mark were called inactive. The source made the active and inactive calls. Rule as the data show it: active = growth inhibition above about 70%; inactive = the rest.
Assay: NCI Yeast Anticancer Drug Screen. Data for the mgt1 strain (AID 153)
Details: S. cerevisiae mgt1 mutant growth inhibition, hits give high values
Description: Growth inhibition of yeast strains with defined genetic alterations is measured as a screen for potential anti-cancer activity. Selected strains with alterations in DNA damage repair or cell cycle control were exposed to compounds and growth inhibition was measured relative to vehicle treated controls. The strain used in this assay is mgt1

Question: With `CN(CCOc1ccc(Cl)cc1)CCOc1ccc(Cl)cc1` as the compound, how does the growth inhibition (at 1.2 µM) read?
Answer: 3%

Question: And the growth inhibition (at 3.7 µM)?
Answer: 13%

Question: And the growth inhibition (at 11.0 µM)?
Answer: 57%

Question: And the growth inhibition (at 33.0 µM)?
Answer: 98% (active)

Question: What about the growth inhibition (at 100.0 µM) of the same compound?
Answer: 99% (active)

Question: Which growth inhibition (at 1.2 µM) does the source give for `O=C1CC(C(O)(C(F)(F)F)C(F)(F)Cl)CCC1C(O)(C(F)(F)F)C(F)(F)Cl` (stereo not given) here?
Answer: 60%

Question: What about the growth inhibition (at 3.7 µM) of the same compound?
Answer: 65%

Question: What about the growth inhibition (at 11.0 µM) of the same compound?
Answer: 87% (active)

Question: And the growth inhibition (at 33.0 µM)?
Answer: 94% (active)

Question: And the growth inhibition (at 100.0 µM)?
Answer: 97% (active)

Question: Which growth inhibition (at 1.2 µM) does the source give for `C/C(=N/NC(=S)Nc1ccccc1C)c1ccccn1` here?
Answer: -6%

Question: And the growth inhibition (at 3.7 µM)?
Answer: -10%

Question: And the growth inhibition (at 11.0 µM)?
Answer: 4%

Question: What about the growth inhibition (at 33.0 µM) of the same compound?
Answer: -22%

Question: And the growth inhibition (at 100.0 µM)?
Answer: -5%

Question: For `Cc1cc(OCc2nc(N)nc(N)c2-c2ccc(Cl)c(Cl)c2)ccc1[N+](=O)[O-]`, which growth inhibition (at 1.2 µM) is on record?
Answer: 2%

Question: What about the growth inhibition (at 3.7 µM) of the same compound?
Answer: 5%

Question: And the growth inhibition (at 11.0 µM)?
Answer: 2%

Question: And the growth inhibition (at 33.0 µM)?
Answer: 1%

Question: What about the growth inhibition (at 100.0 µM) of the same compound?
Answer: 10%

Question: With `O=Cc1ccccc1C=O` as the compound, how does the growth inhibition (at 1.2 µM) read?
Answer: 4%

Question: What about the growth inhibition (at 3.7 µM) of the same compound?
Answer: 9%

Question: What about the growth inhibition (at 11.0 µM) of the same compound?
Answer: 20%

Question: And the growth inhibition (at 33.0 µM)?
Answer: 36%

Question: What about the growth inhibition (at 100.0 µM) of the same compound?
Answer: 91% (active)

Question: With `O=C(O)C(=Cc1ccc(-c2ccccc2)cc1)C(=O)O` as the compound, how does the growth inhibition (at 1.2 µM) read?
Answer: 2%

Question: What about the growth inhibition (at 3.7 µM) of the same compound?
Answer: 4%

Question: And the growth inhibition (at 11.0 µM)?
Answer: 22%

Question: What about the growth inhibition (at 33.0 µM) of the same compound?
Answer: 58%

Question: And the growth inhibition (at 100.0 µM)?
Answer: 90% (active)

Question: With `NCCCSc1ccccc1` as the compound, how does the growth inhibition (at 1.2 µM) read?
Answer: -3%

Question: And the growth inhibition (at 3.7 µM)?
Answer: -4%

Question: What about the growth inhibition (at 11.0 µM) of the same compound?
Answer: -4%

Question: What about the growth inhibition (at 33.0 µM) of the same compound?
Answer: 13%

Question: And the growth inhibition (at 100.0 µM)?
Answer: -1%

Question: With `C1=CCN([B-](c2ccccc2)[C+]2CCCCC2)C=C1` as the compound, how does the growth inhibition (at 1.2 µM) read?
Answer: -2%

Question: And the growth inhibition (at 3.7 µM)?
Answer: -1%

Question: What about the growth inhibition (at 11.0 µM) of the same compound?
Answer: 0%

Question: And the growth inhibition (at 33.0 µM)?
Answer: 44%

Question: And the growth inhibition (at 100.0 µM)?
Answer: 99% (active)

Source: PubChem BioAssay (NCI)
